PubChem BioAssay (Tox21)
Inconclusive results are not listed. Entries that show only a call come without a potency. Calls of active or inactive are those of the source. The call rests on the fitted dose curve; in most records, active means well fitted activation curve with a large enough effect in the repeat runs; inconclusive means weak or mixed curves; inactive means flat fitted curve, though single readings scatter.

experiment: A CellTox Green Cytotoxicity Assay to monitor cytotoxicity in HepG2 cells - 32 hour (AID 1224883); conditions: CellTox Green fluorescence; series mostly up to 76.8 µM; further: nearly all actives have a fitted effect of over 50% in size
Source text: National Center for Advancing Translational Sciences [NCATS]
NIH Chemical Genomics Center [NCGC]
U.S. Environmental Protection Agency [EPA]
National Institutes of Environmental Health Sciences [NIEHS]
National Toxicology Program [NTP]
Cell-based models are critical for drug discovery. Determining the natural cytotoxic effects resulting from test compounds is an essential research activity. A CellTox Green Cytotoxicity Assay to monitor cytotoxicity in real time of continues cell culture during 40 hours of the compound treatment was used to screen Tox21 10K library compounds in HepG2 cells. CellTox Green Cytotoxicity Assay is a nonlytic, homogeneous, biofluorescent method to measure cytotoxicity in cell culture after experimental manipulation. The assay system uses a proprietary asymmetric cyanine dye that is excluded from viable cells but preferentially stains the dead cell's DNA. […] Viable cells produce no appreciable increases in fluorescence. Therefore, the fluorescence signal produced by the binding interaction with dead cell DNA is proportional to cytotoxicity.
The mixture of HepG2 cell suspension and reagents were dispensed at 600cells/6 ul/well in 1536-well tissue culture treated black solid bottom plates using a Multidrop dispenser. After the assay plates were incubated at a 37 C/5% CO2 incubator for 5 hours, 23 nL of compounds dissolved in DMSO, positive and negative controls was transferred to the assay plate by a pintool work station. The plates were incubated at 37 C for 40 hours. The fluorescence intensity were measured at 0h, 8h, 16h, 24h, 32h and 40h time points using ViewLux plate reader during compound treatment.
Potency means the concentration at half of the fitted maximal effect.

SMILES	Potency	cytotoxicity increase
O=C(O)c1nc(Cl)c(Cl)c(Cl)c1Cl	inactive	
CNCCCCOc1ccccc1Cc1ccccc1	21.3 µM (active)	
Cc1ccccc1S(=O)(=O)O	inactive	
CCCCC(CC)COC(=O)CCCCCCCCC(=O)OCC(CC)CCCC (stereo not given)	inactive	
CC1OC(=O)C(C)OC1=O (stereo not given)	inactive	
CCO[Si](CCCCl)(OCC)OCC	inactive	
Cc1[nH]c(C)c(Cl)c(=O)c1Cl		-7.2% [at 15.8 µM] (inactive)
CC[N+]1(CC)CCC(=C(c2ccccc2)c2ccccc2)C1C (stereo not given)	inactive	
O=[N+]([O-])c1ccc(NCCO)c(OCCO)c1	inactive	
CN(C)c1ccc(CCO)cc1	inactive	
O=C(O)C(S)C(S)C(=O)O (stereo not given)	inactive	
COc1cc2nc(N(C)CCCNC(=O)C3CCCO3)nc(N)c2cc1OC (stereo not given)	inactive	
CC(C)O.CC(C)O.CCOC(=O)/C=C(\C)O.CCOC(=O)/C=C(\C)O.[Ti]	inactive	
CCCCNc1ccc(C(=O)OCCOCCOCCOCCOCCOCCOCCOCCOCCOC)cc1	inactive	
CC(C)OC(=O)C(C)N(C(=O)c1ccccc1)c1ccc(F)c(Cl)c1 (stereo not given)	inactive	
C=C(C)C(=O)OCCOCC	inactive	
CC(C)(C)Cl	inactive	
CCCCCCCCCc1ccc(OCCOCCO)cc1	20.5 µM (active)	
CNCCCN1c2ccccc2CCc2ccccc21	26.8 µM (active)	
COc1ccc(S(=O)(=O)N2C(=O)[C@@](c3ccccc3OC)(N3C[C@H](O)C[C@H]3C(=O)N(C)C)c3cc(Cl)ccc32)c(OC)c1	inactive	

SMILES	Potency	cytotoxicity increase
CCOC(=O)c1cccnc1	inactive	
CN1CCN(C(c2ccccc2)c2ccccc2)CC1	inactive	
Cc1oc2c(NC(=O)c3c(Cl)cccc3Cl)cccc2c1C(C)(C)O	49 µM (active)	
Cc1ccc(N=Nc2c(O)c(C(=O)O)cc3ccccc23)c(S(=O)(=O)O)c1	inactive	
O=[N+]([O-])c1cccc(S(=O)(=O)O)c1	inactive	
CC1=CC[C@H](C(C)C)C=C1	inactive	
O=C(O)c1ccc(-n2nc(-c3ccccc3O)nc2-c2ccccc2O)cc1	inactive	
CC1(c2ccccc2)OC(C(=O)O)=CC1=O (stereo not given)	inactive	
O=C(O)c1ccc(S(=O)(=O)O)cc1C(=O)O	inactive	
O[C@@H](COc1cccc2ncccc12)CN1CCN(C2c3ccccc3[C@@H]3[C@H](c4ccccc42)C3(F)F)CC1 (stereo not given in full)	inactive	
CC1CCC(=O)C1=O (stereo not given)	inactive	
CCN(CC)CCOC(=O)C(Cc1cccc2ccccc12)CC1CCCO1 (stereo not given)	inactive	
CC(C)C[C@H]1C(=O)N2CCC[C@H]2[C@]2(O)O[C@](NC(=O)[C@@H]3C=C4c5cccc6[nH]c(Br)c(c56)C[C@H]4N(C)C3)(C(C)C)C(=O)N12	inactive	
Nc1ccc(S(=O)(=O)Nc2ccccc2)cc1	inactive	
Clc1ccc(Cn2c(CN3CCCC3)nc3ccccc32)cc1	inactive	
O=C1CCC(=O)O1	inactive	
Nc1cccc([N+](=O)[O-])c1	inactive	
OC[C@H]1O[C@@H](OCCc2ccc(O)cc2)[C@H](O)[C@@H](O)[C@@H]1O	inactive	
CN(C)c1ccc(C(c2ccccc2)c2ccc(N(C)C)cc2)cc1	inactive	
CCc1cc(C2=C(C(=O)O)N(c3ccccc3C(F)(F)F)S(=O)(=O)c3ccccc32)cc2c1OCO2	inactive	
